Read-out in test [1]: serum amyloid A (SAA), SAA1 (gene 6288)
In words: BSK_CASM3C_SAA: BioMAP Diversity Plus: CASM3C Assay for serum amyloid A (SAA) Biomarker Activity (AID 2283049).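 Also: SAA protein level quantified by ELISA.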 Particulars: primary human coronary artery smooth muscle cells; actives raise or lower the signal.

A short description of test [2]: BSK_CASM3C_SRB: Viability Assessment in the BioMAP Diversity Plus: CASM3C Assay (AID 2283050). To be noted: primary human coronary artery smooth muscle cells.
Read-out in test [3]: Thrombomodulin, THBD (gene 7056)
Kind of test: BSK_CASM3C_Thrombomodulin: BioMAP Diversity Plus: CASM3C Assay for Thrombomodulin Biomarker Activity (AID 2283051).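 Also: thrombomodulin protein level measured by ELISA 24 h after dosing.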 To be noted: primary human coronary artery smooth muscle cells; actives raise or lower the signal.

Read-out in test [4]: Tissue Factor, F3 (gene 2152)
Kind of test: BSK_CASM3C_TissueFactor: BioMAP Diversity Plus: CASM3C Assay for Tissue Factor Biomarker Activity (AID 2283052).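 Also: cell surface tissue factor protein level read by ELISA.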 To be noted: primary human coronary artery smooth muscle cells; actives raise or lower the signal.

Read-out in test [5]: Interferon-gamma inducible Protein 10 (IP10), CXCL10 (gene 3627)
Kind of test: BSK_hDFCGF_IP10: BioMAP Diversity Plus: hDFCGF Assay for Interferon-gamma inducible Protein 10 (IP10) Biomarker Activity (AID 2283053). To be noted: primary human foreskin fibroblasts; actives raise or lower the signal. The gist of the method: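 Primary human foreskin fibroblasts exposed to chemicals for 24 h. IP-10 measured by ELISA; changes fitted bidirectionally against DMSO baseline.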

Read-out in test [6]: Urokinase-type plasminogen activator receptor (uPAR), PLAUR (gene 5329)
In words: BSK_CASM3C_uPAR: BioMAP Diversity Plus: CASM3C Assay for Urokinase-type plasminogen activator receptor (uPAR) Biomarker Activity (AID 2283054).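 Also: cell-surface uPAR protein level quantified by ELISA.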 To be noted: primary human coronary artery smooth muscle cells; actives raise or lower the signal.

Read-out in test [7]: Vascular cell adhesion molecule 1 (VCAM1), VCAM1 (gene 7412)
Kind of test: BSK_CASM3C_VCAM1: BioMAP Diversity Plus: CASM3C Assay for Vascular cell adhesion molecule 1 (VCAM1) Biomarker Activity (AID 2283055).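 Also: VCAM-1 protein level quantified by ELISA on the cells.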 Particulars: primary human coronary artery smooth muscle cells; actives raise or lower the signal.

Read-out in test [8]: Collagen III, COL3A1 (gene 1281)
Kind of test: BSK_hDFCGF_CollagenIII: BioMAP Diversity Plus: hDFCGF Assay for Collagen III Biomarker Activity (AID 2283056). To be noted: primary human foreskin fibroblasts; actives raise or lower the signal. The gist of the method: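 Response relative to DMSO, fitted in both directions, reflects ELISA-measured collagen III in human primary skin fibroblasts 24 h after compound addition.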

Read-out in test [9]: Epidermal growth factor receptor (EGFR), EGFR (gene 1956)
Kind of test: BSK_hDFCGF_EGFR: BioMAP Diversity Plus: hDFCGF Assay for Epidermal growth factor receptor (EGFR) Biomarker Activity (AID 2283057). Particulars: primary human foreskin fibroblasts; actives raise or lower the signal. The gist of the method:
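Primary human foreskin fibroblasts (hDFCGF system), sampled 24 h after dosing; EGFR quantified by ELISA. Bidirectional fit relative to DMSO baseline; SRB total-protein staining in parallel cultures for cytotoxicity.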

Read-out in test [10]: Interleukin-8 (IL8), CXCL8 (gene 3576)
In words: BSK_hDFCGF_IL8: BioMAP Diversity Plus: hDFCGF Assay for Interleukin-8 (IL8) Biomarker Activity (AID 2283058). To be noted: primary human foreskin fibroblasts; actives raise or lower the signal. Put shortly: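 Fibroblast monolayers (human foreskin, hDFCGF) received test chemical for 24 h before ELISA detection of IL-8; either increases or decreases relative to DMSO count as activity.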

Test [11] can be described thus: BSK_hDFCGF_Proliferation: Cell Proliferation Assessment in the BioMAP Diversity Plus: hDFCGF Assay (AID 2283059).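 Also: curves fitted for both rise and fall of signal versus DMSO baseline.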 To be noted: primary human foreskin fibroblasts. Put shortly: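 This proliferation readout used SRB total-protein staining of human foreskin fibroblasts […], normalized to DMSO with bidirectional curve fitting.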
Read-out in test [12]: Macrophage colony-stimulating factor (MCSF), CSF1 (gene 1435)
Kind of test: BSK_hDFCGF_MCSF: BioMAP Diversity Plus: hDFCGF Assay for Macrophage colony-stimulating factor (MCSF) Biomarker Activity (AID 2283060). Particulars: primary human foreskin fibroblasts; actives raise or lower the signal. The gist of the method: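 fibroblasts (human foreskin, primary), 24 h post-dose; M-CSF by ELISA; bidirectional fit, DMSO = baseline.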

A short description of test [13]: BSK_hDFCGF_SRB: Viability Assessment in the BioMAP Diversity Plus: hDFCGF Assay (AID 2283061).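 Also: cells exposed to compound for 24 h before the read.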 To be noted: primary human foreskin fibroblasts. The gist of the method: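 SRB-based viability read on primary human skin fibroblasts at 24 h: TCA fixation, 0.1% dye, 560 nm. Gain or loss of signal is fitted against the DMSO negative control.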
Read-out in test [14]: TIMP metallopeptidase inhibitor 1 (TIMP1), TIMP1 (gene 7076)
Kind of test: BSK_hDFCGF_TIMP1: BioMAP Diversity Plus: hDFCGF Assay for TIMP metallopeptidase inhibitor 1 (TIMP1) Biomarker Activity (AID 2283062). Particulars: primary human foreskin fibroblasts; actives raise or lower the signal. The gist of the method:
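Bidirectional curve fitting against DMSO baseline yielded this endpoint, based on ELISA detection of TIMP-1 in primary human foreskin fibroblasts exposed to compound for 24 h.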

Read-out in test [15]: Monokine induced gamma interferon (MIG), CXCL9 (gene 4283)
In words: BSK_hDFCGF_MIG: BioMAP Diversity Plus: hDFCGF Assay for Monokine induced gamma interferon (MIG) Biomarker Activity (AID 2283063). Particulars: primary human foreskin fibroblasts; actives raise or lower the signal. The gist of the method: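 Endpoint derived by bidirectional fitting relative to DMSO; MIG quantified via ELISA in primary human foreskin fibroblasts harvested 24 h after dosing.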

Read-out in test [16]: Matrix Metallopeptidase 1 (MMP1), MMP1 (gene 4312)
In words: BSK_hDFCGF_MMP1: BioMAP Diversity Plus: hDFCGF Assay for Matrix Metallopeptidase 1 (MMP1) Biomarker Activity (AID 2283064). Particulars: primary human foreskin fibroblasts; actives raise or lower the signal. The gist of the method:
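Primary human foreskin fibroblasts exposed to chemicals for 24 h; MMP1 measured by ELISA. Cytotoxicity tracked by SRB staining in parallel cultures; bidirectional fit relative to DMSO.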

Read-out in test [17]: Vascular cell adhesion molecule 1 (VCAM1), VCAM1 (gene 7412)
Kind of test: BSK_hDFCGF_VCAM1: BioMAP Diversity Plus: hDFCGF Assay for Vascular cell adhesion molecule 1 (VCAM1) Biomarker Activity (AID 2283065).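 As to AC50: VCAM-1 protein level quantified by ELISA after 24 h chemical exposure.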 To be noted: primary human foreskin fibroblasts; actives raise or lower the signal. The gist of the method:
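Measured after 24 h chemical treatment of primary human skin fibroblasts, VCAM-1 was detected by ELISA and concentration-response analysed in both directions versus DMSO vehicle.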

Read-out in test [18]: Plasminogen activator inhibitor-1 (PAI1), SERPINE1 (gene 5054)
Kind of test: BSK_hDFCGF_PAI1: BioMAP Diversity Plus: hDFCGF Assay for Plasminogen activator inhibitor-1 (PAI1) Biomarker Activity (AID 2283066). Particulars: primary human foreskin fibroblasts; actives raise or lower the signal. Put shortly:
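Human foreskin fibroblast primary cells, 24 h chemical exposure; PAI-1 measured by ELISA. Bidirectional fitting relative to DMSO; parallel cultures stained with SRB for total protein to flag overt cytotoxicity.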

Read-out in test [19]: Intercellular Adhesion Molecule 1 (ICAM1), ICAM1 (gene 3383)
Kind of test: BSK_KF3CT_ICAM1: BioMAP Diversity Plus: KF3CT Assay for Intercellular Adhesion Molecule 1 (ICAM1) Biomarker Activity (AID 2283067). To be noted: primary human keratinocytes with fibroblasts; actives raise or lower the signal. The gist of the method: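 Bidirectional curve fitting against a DMSO baseline was applied to ICAM-1 ELISA signal from primary human skin co-cultures harvested 24 h after treatment, with SRB staining of parallel wells for overt cytotoxicity.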

Read-out in test [20]: Interferon-gamma inducible Protein 10 (IP10), CXCL10 (gene 3627)
In words: BSK_KF3CT_IP10: BioMAP Diversity Plus: KF3CT Assay for Interferon-gamma inducible Protein 10 (IP10) Biomarker Activity (AID 2283068). Particulars: primary human keratinocytes with fibroblasts; actives raise or lower the signal. Put shortly: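 Signal is secreted/surface IP-10 by ELISA in a human primary skin co-culture of keratinocytes and foreskin fibroblasts, taken 24 h post-dosing; DMSO served as negative control.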

Activity calls are given as the source filed them. The calls were made as follows: active = hit-call score of the fitted dose curve at least 0.9, where 1 is the maximum; inactive = score below 0.9.

In general, AC50 refers to the concentration giving half of the maximal activity seen.

As for `O=c1[nH]c(=O)[nH]c(=O)[nH]1`, the result in [1], in test [2], in test [3], in test [4], in [5] and in [6] was inactive. Besides, the result in test [7], in test [8], in test [9], in test [10], in test [11] and in [12] was inactive. Moreover, the outcome in test [13], in test [14], in test [15], in [16], in test [17] and in [18] was inactive. The outcome in [19] and in test [20] was inactive.

For `CCOP(=S)(OCC)SCCS(=O)(=O)CC`, the result in test [1], in test [2], in test [3], in [4], in [5] and in [6] was inactive. Also, the result in [7], in [8], in [9], in test [10], in [11] and in [12] was inactive. Also, the result in [13], in [14], in [15], in test [16], in test [17] and in test [18] was inactive. The outcome in test [19] and in test [20] was inactive.

On to `O=[N+]([O-])c1ccc2c3c(cccc13)CC2`, for which the result in test [1], in test [2], in [3], in [4], in test [5] and in [6] was inactive. For the same molecule, the result in [7], in test [8], in [9], in test [10], in test [13] and in test [14] was inactive. Moreover, the outcome in [15], in test [16], in [17], in test [18], in [19] and in [20] was inactive. In addition, the figures for the AC50 in [11] and in test [12] were 27.7 µM (active) and 10.6 µM (active), respectively.

Turning to `O=C(OC1CCCCC1)c1ccccc1C(=O)OC1CCCCC1`, the result in test [1], in test [6], in test [7], in [19] and in test [20] was inactive. Besides, the AC50 was 20.9 µM (active) in [2]; 20.9 µM (active) in test [3]; 33 µM (active) in test [4]; 13.4 µM (active) in test [5]; 5.33 µM (active) in test [8]; 20.9 µM (active) in [9]. The AC50 in test [10] is 34.9 µM (active); in test [11], 10.2 µM (active); in test [12] it was 11 µM (active); in test [13], 9.82 µM (active); in [14], 14.3 µM (active); in [15], 16.4 µM (active). In addition, the half-maximal activity concentration (AC50) in test [16] is 20.9 µM (active); in test [17] it was 6.34 µM (active); in test [18], 12.3 µM (active).

Regarding `COC(=O)Cc1ccccc1`, the outcome in [1], in [2], in [3], in test [4], in [5] and in test [6] was inactive. The outcome in test [7], in [8], in [9], in [10], in test [11] and in test [12] was inactive. Besides, the outcome in [13], in [14], in test [15], in [16], in test [17] and in test [18] was inactive. Besides, the outcome in test [19] and in test [20] was inactive.

The values are drawn from PubChem BioAssay (EPA / NIEHS).
